Screening results as filed in PubChem.
FMDV antiviral – High Throughput Screening for Foot and Mouth Disease Virus Antivirals. Potency, µM (doses to about 57.9 µM), hits mostly inhibitors. 1.2% of 410,000 active. AID 1159524, 2015. FMDV antiviral cell-based qHTS; calls by dose curve; tested in HEK293T cells; also: read-out not given here; nearly all actives have a fitted effect of over 45% in size
LASV entry inh – qHTS for Inhibitors of binding or entry into cells for Lassa Virus. AID 540256, 2011. Lassa virus pseudotype entry inhibition, cell reporter. 1.2% of 300,000 active. Potency, µM (doses to about 37.9 µM), usual class: inhibitors; calls by dose curve; tested in HEK293 cells; also: nearly all actives have a fitted effect of over 50% in size
SARS PLpro yeast – qHTS of Yeast-based Assay for SARS-CoV PLP | Potency, µM (highest dose often 32.9 µM), most hits filed as activators | S. cerevisiae expressing SARS-CoV PLpro, growth rescue | AID 485353, 2010 | 0.19% of 330,000 active; calls by dose curve; also: nearly all actives have a fitted effect of over 55% in size
HCV inh – qHTS Assay for Inhibitors of Hepatitis C Virus (HCV). Huh7.5.1 HCVcc-Cre infection, luciferase reporter, 44 h. AID 651820, 2012. 3.4% of 340,000 active. Potency, µM (doses to about 41.8 µM), most hits filed as inhibitors; active = well fitted inhibition curve with a large enough effect; inconclusive = small, poorly fitted or top-dose-only effect, or another doubt; inactive = no such curve, though single readings can be large or run the other way
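A cell-based infection assay in which seeded cells (1,000 per well) receive test compound after 4 h, are inoculated with HCVcc-Cre at approximately 0.5 moi, and are incubated 44 h before luminescence detection.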
Marburg entry inh – qHTS for inhibitors of binding or entry into cells for Marburg Virus | Marburg virus pseudotyped entry inhibition, cell reporter | Potency, µM (titrated, usually from 37.8 µM), actives largely listed as inhibitors | 1.8% of 300,000 active | AID 540276, 2011; calls by dose curve; tested in HEK293 cells
HCMV inh – qHTS Assay for inhibitors of the human cytomegalovirus (HCMV). 4.5% of 410,000 active. HFF cells, HCMV-luciferase reporter, 72 h; stronger effect = lower value. AID 1259415, 2018. activity change, negative = inhibition, % at 57.5 µM; in the data active = activity change below about -60%; inconclusive = no clear call, values can overlap the other calls; inactive = above about -39%
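Luciferase read-out from HCMV-luciferase-infected HFFs (MOI 1 PFU/cell) 72 h post infection at 37C; compounds added after 16 h cell attachment; activity normalized between buffer-only basal and Salinomycin (10uM) inhibitor controls.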
Hits are given with their value; . = inactive; ? = inconclusive; / = no result shown; ! = not confirmed by another sample; [ ] = dose if it differs, or a comment. Rows were chosen to be rich in hits. Some 8% of all compounds tested hit in one or more screens of this group.

SMILES	FMDV antiviral	LASV entry inh	SARS PLpro yeast	HCV inh	Marburg entry inh	HCMV inh
CCOc1ccc(C(=O)NNC(=O)CN2C(=O)NC3(CCCC3)C2=O)cc1	.	.	.	.	.	-102
Cc1ccc(C(C)C)cc1S(=O)(=O)Nc1cccnc1	.	.	.	.	.	.
O=C1CNC(=S)N1CCCn1ccnc1	.	/	.	.	/	.
O=C(C[n+]1cccc(C(=O)N/N=C/c2ccc(Br)cc2)c1)c1ccccc1	.	/	.	?	/	.
NC(=O)c1ccc(NC(=O)C2CCCO2)cc1 (stereo not drawn)	.	.	.	.	.	.
O=C(Nc1cccc(C(F)(F)F)c1)Nc1ccc(N2CCCC2)c(S(=O)(=O)Nc2ccccc2Cl)c1	.	3.98µM	.	2.24µM	2.51µM	-100.4
Cc1cccc(C(=O)Nc2ccc3c(c2)nc(C)n3C)c1	.	?	.	.	?	-101.7
Cc1ccc(OCC(=O)N2N=C(C(F)(F)F)CC2(O)C(C)(C)C)cc1C (stereo not drawn)	?	?	.	.	?	-91
COC(=O)C(c1ccccc1)(c1cn(C)c2ccc(OC)cc12)C(Nc1ccccc1)c1ccccc1 (stereo not drawn)	/	/	/	/	/	.
Nc1nnc(SCC(=O)Nc2cccc(F)c2)s1	.	.	/	/	?	.
COC(=O)[C@]12CCCCC=C1N(CCC1=CCCCC1)C(=O)[C@H](CC(=O)NCCCCc1ccccc1)C2	.	/	/	/	/	.
COc1ccc(C(=O)Nc2nccs2)cc1[N+](=O)[O-]	.	.	.	.	.	.
CCCCN(CCCNc1ncnc2nc[nH]c12)c1ccccc1	.	.	.	?	.	.
CCn1cc(C(=O)Nc2cccc(C)c2)c(=O)c2ccc(C)nc21	/	/	.	/	/	/
Cc1noc(/C=C/N(C)C)c1S(=O)(=O)N1CCN(c2ccc(F)cc2)CC1	.	/	.	.	/	-62
O=c1[nH]cnc2sc3c(c12)CCC3	.	.	.	.	.	.
CCOC(=O)N1CCN(C(=O)CSCC(=O)Nc2nc(-c3ccc(C)cc3)cs2)CC1	.	/	.	11.2µM	/	.
COc1ccc(CCNC(=S)N2CCN(S(=O)(=O)c3ccc(C)cc3)CC2)cc1	.	.	.	?	.	-98.0
COc1ccc(N2CCN(C(=O)CSc3nnnn3-c3ccc4c(c3)OCCO4)CC2)cc1	/	2.9µM	.	7.9µM	.	?
CCC(C)NCCOCCOc1ccc(Cl)cc1Br (stereo not drawn)	.	?	.	35µM	?	.
O=C(NC1CCc2ccccc21)c1cc(COc2ccc(F)cc2Cl)on1 (stereo not drawn)	.	/	.	.	/	.
Cc1cccc(Oc2ccc(NC(=O)CCC(=O)OCC(=O)c3ccc(Br)cc3)cc2)c1C	.	.	/	/	.	.
Cc1ccc(/C=[N+](\[O-])c2ccc(N(C)C)cc2)c2nsnc12	.	?	.	?	?	.
CN=c1scc(-c2cccs2)n1/N=C/c1ccccc1O	4µM	1.3µM	.	13µM	0.28µM	-98
COc1cc(-c2noc(C)c2/C=C/c2ccc(OC(C)=O)cc2)cc(OC)c1OC	.	/	.	?	/	-65
SMILES	FMDV antiviral	LASV entry inh	SARS PLpro yeast	HCV inh	Marburg entry inh	HCMV inh
COc1ccc(OC[C@H]2CN3[C@H](c4ccc(Br)cc4)[C@H](C)CC[C@H]3C(=O)O2)cc1	/	/	/	/	.	/
CN(C)CCNC(=O)c1ccc(-n2c(-c3ccccc3)cc3c2CCCC3)cc1	.	?	/	/	/	-92
CCOC(=O)c1noc2nc(C)n(CC(=O)Nc3cccc(OC)c3)c(=O)c12	.	?	/	/	/	.
CN(C)c1ccc(CNC(=O)c2ccc(NC(=O)N3CCCCc4ccccc43)cc2)cc1	.	.	/	/	/	.
O=C(CSc1nnnn1-c1ccc(Cl)cc1)Nc1cccnc1Cl	?	.	?	.	.	-71.1
NC(=O)c1cc([N+](=O)[O-])ccc1NCc1ccc(N)cc1	8.9µM	/	.	.	/	.
CC(C)n1ncc2c(C(=O)Nc3ccc(S(C)(=O)=O)cc3)cc(C3CC3)nc21	.	/	.	5.62µM	/	.
O=C1Nc2ccccc2C12OCCCO2	.	.	.	.	?	.
CCN(CC)CC#CC(OC)(c1ccccc1)c1ccccc1	?	?	.	.	?	-63
Nn1cnnc1N/N=C\c1ccc(-c2ccccc2[N+](=O)[O-])o1	.	14.1µM	.	.	?	.
CC1(C)Cc2nc(N3CCCC3)c(C#N)cc2CO1	.	.	.	.	.	.
CC(Oc1ccc2c(-c3ccccc3)cc(=O)oc2c1)C(=O)NCC(O)c1ccccc1 (stereo not drawn)	.	/	.	8.9µM	/	.
COCCN(Cc1ccccc1)C(=O)c1ccc2c(=O)n3c(nc2c1)CCC3	.	.	.	.	.	.
Cc1sc2ncnc(N3CCC(C(=O)Nc4ccc(Cl)c(Cl)c4)CC3)c2c1C	?	/	.	?	/	.
CCCCC(=O)Nc1ccc(C(=O)OC2CCCCC2)cc1	.	?	.	?	.	-96
O=C(OC1CCCCC1)c1ccc(NC(=O)C2CCCCC2)cc1	.	?	.	25µM	?	.
CC(=O)NC(=S)Nc1sc2c(c1C#N)CCCCC2	.	?	.	?	?	.
CCCCCCSc1cc(-c2nc3ccc(C)cn3c2NCc2ccccc2)ccc1OC	39.8µM!	/	.	.[8.37 µM]	/	.
O=[N+]([O-])c1cccc(S(=O)(=O)Nc2ccc(Cc3ccncc3)cc2)c1	.	/	.	?	/	.
Cc1ccc2nc(-c3ccc(NC(=O)CSc4ccccc4)cc3)[nH]c2c1	/	?	.	11µM	?	?
CCN(CC)CC(=O)Nc1cccc(S(=O)(=O)N2CCCC2)c1	.	.	.	?	.	-91.2
O=C(Nc1ccc(S(=O)(=O)N2CCCC2)cc1)c1ccc2c(=O)n3c(nc2c1)CCCCC3	?	.	.	11µM	2.5µM	-90
C#CCOc1c(Br)cc(C2C(C(=O)OC)=C(C)NC3=C2C(=O)c2ccccc23)cc1OCC (stereo not drawn)	?	.	/	/	?	-62.8
O=C(O)C(Cc1ccc2c(c1)oc1ccccc12)NCP(=O)(O)O (stereo not drawn)	.	/	/	/	/	/
COC(=O)c1c(C)oc2ccc(N(C(=O)c3ccncc3)S(=O)(=O)c3ccc(C)cc3)cc12	.	.	.	?	3.16µM	/
CCn1cc(C(=O)NCCc2ccccc2)c(=O)c2cc(F)c(N3CCN(C)CC3)cc21	.	.	.	10µM	.	.
OCCN1CCN(Cc2ccc3c(c2)CN(Cc2cccn2-c2ccccn2)CCO3)CC1	.	/	/	/	/	/
O=C(Nc1ccccc1)OC[C@@H]1CSCCS(=O)(=O)N1	/	/	/	/	/	.
